An excerpt weighted towards active compounds, which were near 9.2% of everything screened.
NPC1 prom act = activates the NPC1 promoter | Huh7 NPC1 promoter luciferase reporter, 24 h | Potency, µM (titrated, usually from 9.22 µM), most hits filed as activators | hit rate 2.4% among 320,000 | AID 485313; further: nearly all actives have a fitted effect of over 60% in size
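NPC1 promoter–luciferase Huh7 cells; 24 h compound; luminescence.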
SMN2 splice up = SMN2 splice variant enhancement; HEK293 SMN2-luciferase splicing reporter, luminescence, 30-36 h; Potency, µM (series often up to 46.1 µM), usual class: activators; hit rate 2.8% among 210,000; further: nearly all actives have a fitted effect of over 55% in size
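HEK293 cells carry an SMN2 […]–luciferase reporter in which exon 7 inclusion puts luciferase in frame. Cells were plated 10-12 h before compound addition, then incubated 30-36 h at 37C. ONE-Glo luminescence was read; sodium butyrate at 4.5 mM final served as control.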
Rab9 promoter act = activators of Rab9 promoter | Huh7 Rab9 promoter-luciferase reporter, luminescence, 24 h | Potency, µM (top dose mostly 9.22 µM), usual class: activators | hit rate 2.8% among 320,000 | AID 485297; further: nearly all actives have a fitted effect of over 60% in size
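Quantitative HTS format; Huh7 Rab9-luciferase reporter cells (1500/well) receive compound 2 h post-plating, incubate 24 h at 37 °C, then get luciferase reagent for 10 min before luminescence reading.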
ELG1 repair inh = ELG1-dependent DNA repair inhibition; HEK293T ELG1-luciferase reporter, luminescence, 16 h; DNA damage induced by 5-fluorouridine; Potency, µM (highest dose often 46.1 µM), usual class: inhibitors; hit rate 2.3% among 330,000; further: nearly all actives have a fitted effect of over 55% in size
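Reporter activity after DNA damage by 5-fluorouridine is monitored. Compound-treated cells incubate 16 hr at 37 °C, then ONE-Glo is added for 30 min before luminescence reading.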
FLuc modulator = firefly luciferase modulation, counter-screen for miR-21 project | P08659 | purified FLuc, Km substrates, luminescence inhibition | Potency, µM (series often up to 57.5 µM), actives largely listed as inhibitors | hit rate 6.9% among 360,000; further: nearly all actives have a fitted effect of over 55% in size
Target sequence (P08659 whole entry, looked up): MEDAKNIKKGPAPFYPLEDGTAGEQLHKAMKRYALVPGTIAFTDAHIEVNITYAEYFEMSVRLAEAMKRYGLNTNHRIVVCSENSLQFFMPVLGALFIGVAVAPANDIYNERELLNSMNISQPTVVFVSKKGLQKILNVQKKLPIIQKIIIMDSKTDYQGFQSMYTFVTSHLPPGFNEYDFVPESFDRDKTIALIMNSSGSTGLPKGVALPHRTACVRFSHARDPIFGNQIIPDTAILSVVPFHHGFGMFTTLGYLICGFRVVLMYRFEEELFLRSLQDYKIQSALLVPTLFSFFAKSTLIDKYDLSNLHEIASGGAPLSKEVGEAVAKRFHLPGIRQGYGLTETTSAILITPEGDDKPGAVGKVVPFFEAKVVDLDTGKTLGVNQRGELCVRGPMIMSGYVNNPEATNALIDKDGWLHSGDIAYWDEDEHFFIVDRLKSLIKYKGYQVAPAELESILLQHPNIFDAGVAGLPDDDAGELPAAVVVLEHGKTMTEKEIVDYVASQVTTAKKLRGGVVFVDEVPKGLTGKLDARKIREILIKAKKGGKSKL
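Biochemical qHTS of compounds, final roughly 60 µM downward over six points, against 10 nM purified firefly luciferase using Km concentrations of substrates (10 uM D-luciferin, 10 uM ATP) in Tris acetate pH 7.5 buffer; luminescence output.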
ELG1 genotox = inducers of genotoxicity in HEK293T ELG1-luciferase cells. HEK293T ELG1-luciferase reporter, luminescence, 16 h. Potency, µM (top dose mostly 46 µM), most hits filed as activators. hit rate 1.3% among 330,000. AID 504466; further: nearly all actives have a fitted effect of over 60% in size
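Luminescence read-out: rising ELG1-luciferase signal, reflecting elevated ELG1 protein under genetic stress, flags genotoxic compounds. Cells were treated for 16 hr at 37 °C before ONE-Glo detection.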
Hits are given with their value; 0 = inactive; ? = inconclusive; - = no result shown; [ ] = dose if it differs, or a comment. The call rests on the fitted dose curve; in most records, active means well fitted curve in the direction sought with a large enough effect; inconclusive means small, poorly fitted or top-dose-only effect, or another doubt; inactive means no such curve, though single readings can be large; an effect the other way counts as inactive or inconclusive.

SMILES	NPC1 prom act	SMN2 splice up	Rab9 promoter act	ELG1 repair inh	FLuc modulator	ELG1 genotox
O=C(Cn1ncc2c([nH]c3ccccc32)c1=O)NCCCN1CCN(c2ccc(F)cc2)CC1	-	-	-	-	0	-
COc1ccc(NC(=O)Cn2c3ncccc3c(=O)n2-c2ccc(C)c(C)c2)c(OC)c1	-	-	-	-	0	-
O=C(CN1CCCCC1CO)c1ccc(OC(F)F)cc1 (configuration not stated)	0	0	0	0	0	0
COc1ccccc1C(=O)CC(=O)C(=O)Nc1cccc([N+](=O)[O-])c1C	0	-	0	18µM	0	0
COc1cccc(-c2cc(C(=O)NCC3CCCO3)c3ccccc3n2)c1 (configuration not stated)	0	0	0	?	27µM	0
CCCn1c(C)cc(C(=O)COc2ncnc3sccc23)c1C	2.82µM	11.2µM	2.24µM	?	8.49µM	?
COc1cc(/C=C2\SC(=S)N(NC(=O)c3ccccc3O)C2=O)ccc1O	0	-	0[1.84 µM]	0	17µM	0
Cc1ccc(-c2cc(C(=O)N/N=C/c3ccco3)n[nH]2)s1	0	0	0	0	?	0
CSCC(=O)N1CCc2ccc(NC(=O)c3ccccc3Cl)cc2C1	?	-	?	0	17µM	?
O=C(Cn1c(NCCO)nc2ccccc21)N1CCN(Cc2ccccc2)CC1	0	0	0	0	0	0
Cc1nn(C)c(Sc2ccccc2N)c1[N+](=O)[O-]	0	0	0	?	?	0
Cc1nc2nc(SCC(=O)C(C)(C)C)[nH]c2cc1Br	0	0	0	0	0	0
COc1ccccc1C(=O)Nc1ccc(Br)c2cccnc12	0	-	0	0	12µM	0
CC(C)(C)c1ccc(C(=O)Nc2ccc(CC(=O)O)cc2)o1	0	0	0	0	4.3µM	0
Cc1sc(NC(=O)c2cc(-c3ccccc3)nc3ccccc23)c(C(N)=O)c1C	0	0	0	5.8µM	0	0
CCS(=O)(=O)N1CCN(c2ccc(C(=O)NC3C4CC5CC(C4)CC3C5)cc2[N+](=O)[O-])CC1 (configuration not stated)	0	0	0	12µM	0	0
O=C(N=c1nc2ccccn2s1)c1ccccc1	0.891µM	1.78µM	?	?	0.19µM	0.13µM
Cc1ccccc1/C=C/c1nc2ccccc2c(=O)n1CCc1ccccc1	0	0	0	16µM	0	0
Cc1cc(SCC(=O)c2ccccc2)nc2ccccc12	-	0[9.22 µM]	-	-	-	-
Cc1cc(N=Nc2ccc(Cl)cc2)cc(CN2CCCC2)c1O	0	-	0	0	?	0
Fc1ccc(N/N=C/c2cccnc2)c(F)c1	?	0	?	?	?	?
CN(C(=O)COC(=O)CSc1cc(Cl)ccc1Cl)c1c(N)n(Cc2ccccc2)c(=O)[nH]c1=O	0	-	0	0	0	0
O=C(Nc1ccc2c(c1)nc1n2CCSC1)c1ccccc1	?	11.2µM	3.55µM	?	10.7µM	?
COc1ccc(Cc2noc(-c3ccc([N+](=O)[O-])cc3)n2)cc1OC	0	-	0	18.3µM	0	0
Cc1ccc(Nc2nc(N)nc(CSCCO)n2)cc1	?	?	2µM	?	23.9µM	?
SMILES	NPC1 prom act	SMN2 splice up	Rab9 promoter act	ELG1 repair inh	FLuc modulator	ELG1 genotox
O=C(Nc1ccncc1)Nc1cccc(Cl)c1Cl	0	-	0	0	?	0
Cc1nc(-c2ccc3c(c2)OCCO3)cs1	2.82µM	?	3.16µM	?	21.3µM	?
COc1ccc(-c2nc3ccccc3nc2-c2ccccc2)cc1	0	-	0	0	0	0
CCOc1cccc(C(=O)N(Cc2ccc(N(C)C)cc2)CC2CCCO2)c1 (configuration not stated)	-	0	-	-	0	-
CC1=NN(C(N)=S)C(=O)C1N=Nc1c(Cl)cc([N+](=O)[O-])cc1Cl (configuration not stated)	?	-	?	?	13µM	0
O=C(Nc1nc2ccc(F)cc2s1)c1ccccn1	?	0	0.0891µM	?	0.536µM	?
CC1CCN(C(C(=O)O)c2ccccc2)CC1 (configuration not stated)	0	0	0	0	0	0

Compound activity deposited in PubChem BioAssay by National Center for Advancing Translational Sciences (NCATS).
